In PubChem BioAssay:
For part of these data: Results with a measured potency or affinity are listed apart. Activity calls are given as the source filed them.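 How the source made its calls, unless noted: active means calcium signal ratio cut to more than 3 SD under the fully stimulated control mean yet still positive, in both repeats and the primary screen; inactive means the rest.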

Legend:
[1] = tested on: TRPC4 beta (transient receptor potential cation channel C4), mouse; test: activators of mouse TRPC4 channel, confirmation, cell-based, Fluo4 calcium, HEK293 TRPC4beta/mu-opioid, duplicates, 10 µM (AID 2426;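 active means fluorescence ratio normalized to control raised more than 50% in primary screen plus both repeat runs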); conditions: Fluo4 calcium fluorescence, at 10 µM; active compounds read high
[2] = tested on: transient receptor potential cation channel C4 beta (TRPC4), mouse; test: activators of mouse TRPC4 channel, confirmation, cell-based, second round, Fluo4, HEK293 TRPC4beta/mu-opioid, 1 µM (AID 2461;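 active means primary screen active and over 50% activation in each of two duplicate runs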); conditions: Fluo4 calcium fluorescence, at 1 µM; active compounds read high
[3] = tested on: TRPC4 (transient receptor potential cation channel C4 beta), mouse; test: positive allosteric modulators of mouse TRPC4, confirmation, cell-based, second round, Fluo-4, HEK293 TRPC4beta/mu-opioid, 1 µM (AID 2554;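 active means primary screen hit whose fluorescence ratio, in both repeats, exceeds the weak agonist control mean by 3 SD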); conditions: DAMGO EC20, Fluo-4 calcium flux, at 1 µM; active compounds read high
[4] = tested on: TRPC4 beta (transient receptor potential cation channel C4), mouse; test: positive allosteric modulators of mouse TRPC4, confirmation, cell-based, Fluo-4, HEK293 TRPC4beta/mu-opioid (AID 2555;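 active means primary screen hit whose calcium fluorescence ratio, in both repeats, exceeds the weak agonist control mean by 3 SD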); conditions: DAMGO EC20, Fluo-4 calcium flux, at 10 µM; active compounds read high
[5] = molecular target: Short transient receptor potential channel 4 (Mus musculus) (UniProt Q9QUQ5); test: inhibitors of mouse TRPC4 channel, confirmation, cell-based, Fluo4, HEK293 TRPC4beta/mu-opioid (AID 2636;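 active means calcium signal cut by more than 3 SD below the full-agonist control yet still positive, in both repeats and the earlier primary screen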); conditions: DAMGO, Fluo4 calcium flux, at 10 µM; active compounds read high
Sequence of Short transient receptor potential channel 4 (Mus musculus) (Q9QUQ5 whole entry, looked up): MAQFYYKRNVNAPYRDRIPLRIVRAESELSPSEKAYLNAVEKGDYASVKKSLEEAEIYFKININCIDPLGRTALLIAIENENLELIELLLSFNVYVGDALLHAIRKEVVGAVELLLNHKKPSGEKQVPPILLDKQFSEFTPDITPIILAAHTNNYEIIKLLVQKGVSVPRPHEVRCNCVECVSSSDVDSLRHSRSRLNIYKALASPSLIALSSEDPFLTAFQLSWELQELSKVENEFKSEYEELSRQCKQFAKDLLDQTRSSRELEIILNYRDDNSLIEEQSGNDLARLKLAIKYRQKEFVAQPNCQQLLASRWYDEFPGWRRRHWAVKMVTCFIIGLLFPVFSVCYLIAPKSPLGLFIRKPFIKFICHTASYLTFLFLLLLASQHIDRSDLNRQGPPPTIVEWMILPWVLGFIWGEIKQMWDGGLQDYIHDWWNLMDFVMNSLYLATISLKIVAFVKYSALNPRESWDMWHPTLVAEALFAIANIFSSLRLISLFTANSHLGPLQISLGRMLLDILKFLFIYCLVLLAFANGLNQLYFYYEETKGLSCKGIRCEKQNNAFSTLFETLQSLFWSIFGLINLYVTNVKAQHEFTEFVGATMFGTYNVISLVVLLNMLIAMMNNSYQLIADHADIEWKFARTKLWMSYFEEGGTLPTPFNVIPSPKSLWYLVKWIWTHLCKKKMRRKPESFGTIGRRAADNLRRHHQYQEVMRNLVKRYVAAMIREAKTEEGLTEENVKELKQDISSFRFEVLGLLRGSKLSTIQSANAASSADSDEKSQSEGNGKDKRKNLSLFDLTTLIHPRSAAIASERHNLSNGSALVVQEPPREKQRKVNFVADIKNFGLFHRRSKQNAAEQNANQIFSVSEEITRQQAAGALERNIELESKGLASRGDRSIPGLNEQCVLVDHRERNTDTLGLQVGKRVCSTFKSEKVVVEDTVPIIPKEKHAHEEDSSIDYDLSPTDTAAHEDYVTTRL

[6] = molecular target: Short transient receptor potential channel 4 (Mus musculus) (UniProt Q9QUQ5); test: inhibitors of mouse TRPC4 channel, confirmation, cell-based, second round, Fluo4, HEK293 TRPC4beta/mu-opioid, 1 µM (AID 2637); conditions: Fluo4 calcium flux, DAMGO, at 1 µM; active compounds read high
[7] = molecular target: Short transient receptor potential channel 4 (Mus musculus) (UniProt Q9QUQ5); test: mouse TRPC4 channel activators, dose response, cell-based, HEK293 TRPC4/mu-opioid, Fluo-4 calcium (AID 434937;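 active means primary screen activator hit with a dose response curve and TRPC4 channel activation at any tested dose; inactive means no activation, no dose response, or not a primary hit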)
[8] = molecular target: Short transient receptor potential channel 4 (Mus musculus) (UniProt Q9QUQ5); test: TRPC4 positive allosteric modulators, dose response, cell-based, HEK293 TRPC4/mu-opioid, Fluo-4 calcium, EC20 DAMGO (AID 434941;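 active means earlier screen potentiator hit that boosts the TRPC4 ion channel at some dose, with a dose response; inactive means no potentiation, no dose response, or not a prior hit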;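 further: calcium entry triggered by an EC20 dose of DAMGO at the co-expressed mu-opioid receptor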)
[9] = molecular target: Short transient receptor potential channel 4 (Mus musculus) (UniProt Q9QUQ5); test: mouse TRPC4 channel inhibitors, dose response, cell-based, HEK293 TRPC4/mu-opioid, Fluo-4 calcium (AID 434942;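 active means primary screen inhibitor hit that blocks the TRPC4 channel at some tested dose, yielding a dose curve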)
[10] = molecular target: Short transient receptor potential channel 6 (Mus musculus) (UniProt Q61143); test: inhibition of mouse TRPC6 channel, confirmation, selectivity assay for TRPC4 inhibitor project, cell-based, HEK293, membrane potential dye, duplicate (AID 434948;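 active means active in primary screen and both duplicates, each dropping signal beyond three positive-control SD with fluorescence still positive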); conditions: HEK293 TRPC6, membrane potential dye fluorescence, at 10 µM, stimulated with maximal-effect acetylcholine; active compounds read high
Sequence of Short transient receptor potential channel 6 (Mus musculus) (Q61143 whole entry, looked up): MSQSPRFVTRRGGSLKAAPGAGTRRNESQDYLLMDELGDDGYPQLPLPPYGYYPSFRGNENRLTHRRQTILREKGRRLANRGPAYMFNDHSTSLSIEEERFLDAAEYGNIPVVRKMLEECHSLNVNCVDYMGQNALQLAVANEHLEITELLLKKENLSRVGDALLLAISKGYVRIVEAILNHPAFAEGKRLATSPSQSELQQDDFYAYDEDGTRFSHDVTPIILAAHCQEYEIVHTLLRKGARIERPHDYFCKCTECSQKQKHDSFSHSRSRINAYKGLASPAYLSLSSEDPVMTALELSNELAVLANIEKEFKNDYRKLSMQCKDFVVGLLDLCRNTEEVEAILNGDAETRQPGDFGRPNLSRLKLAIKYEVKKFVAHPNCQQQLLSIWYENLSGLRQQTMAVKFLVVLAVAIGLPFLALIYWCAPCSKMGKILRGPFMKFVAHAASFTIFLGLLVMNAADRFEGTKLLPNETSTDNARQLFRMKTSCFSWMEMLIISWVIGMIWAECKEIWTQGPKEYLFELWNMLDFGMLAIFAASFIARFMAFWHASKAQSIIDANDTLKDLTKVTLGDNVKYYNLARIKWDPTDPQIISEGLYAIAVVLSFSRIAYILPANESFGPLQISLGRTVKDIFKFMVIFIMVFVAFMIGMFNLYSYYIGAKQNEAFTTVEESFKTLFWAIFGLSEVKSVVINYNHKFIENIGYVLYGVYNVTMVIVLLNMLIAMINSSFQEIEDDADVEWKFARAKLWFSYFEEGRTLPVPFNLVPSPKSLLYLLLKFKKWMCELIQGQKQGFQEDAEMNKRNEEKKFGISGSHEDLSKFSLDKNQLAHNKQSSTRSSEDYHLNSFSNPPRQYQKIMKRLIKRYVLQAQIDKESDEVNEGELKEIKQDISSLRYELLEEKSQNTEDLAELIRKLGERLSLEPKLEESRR

[11] = molecular target: Short transient receptor potential channel 6 (Mus musculus) (UniProt Q61143); test: activation of mouse TRPC6 channel, confirmation, selectivity assay for TRPC4 activator project, cell-based, HEK293, membrane potential dye, duplicate (AID 434950;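 active means membrane potential signal rise above negative control mean plus 3 SD in both duplicates, also active in the earlier TRPC4 screen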;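 on activation: 0% = buffer only wells and 100% = acetylcholine maximal-effect wells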); conditions: HEK293 TRPC6, membrane potential fluorescence, at 10 µM; active compounds read high
[12] = molecular target: Short transient receptor potential channel 6 (Mus musculus) (UniProt Q61143); test: TRPC6 potentiation by TRPC4 potentiator hits, confirmation, selectivity assay for TRPC4 potentiator project, HEK293 cells, membrane potential dye, duplicate (AID 434952;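 active means compound raising the membrane signal above positive-control mean plus 3 SD in both repeats, and a primary screen hit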); conditions: HEK293 TRPC6, membrane potential dye fluorescence, at 10 µM, maximal acetylcholine added after compound; active compounds read high
[13] = molecular target: Short transient receptor potential channel 4 (Mus musculus) (UniProt Q9QUQ5); test: calcium flux activators in TRPC4/5HT1a cells, counter-screen for TRPC4 activator project, cell-based, second counter screen, HEK293 TRPC4/5HT1a, Fluo-4 (AID 434977;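 active means calcium signal rise above buffer-control mean plus 5 SD in both duplicates, and also a hit in the primary screen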;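 on activation: plate controls were assay buffer for no effect and maximal serotonin response for full effect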); conditions: Fluo-4 calcium flux, at 10 µM; active compounds read high
[14] = calcium flux inhibitors in TRPC4/5HT1a cells, confirmation, counter-screen for TRPC4 inhibitor project, cell-based, second counter screen, HEK293 TRPC4/5HT1a, Fluo-4 (AID 434978;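 active means primary screen active whose calcium signal fell more than 3 SD beyond the full-serotonin control mean in both duplicate plates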;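 on outcome: serotonin given first at submaximal then at maximal dose after compound preincubation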); conditions: Fluo-4 calcium flux, at 10 µM, serotonin added to trigger calcium flux; active compounds read high
[15] = tested on: TRPC4 (mouse), co-expressed with 5HT1a in HEK293; test: calcium flux potentiators in TRPC4/5HT1a cells, confirmation, counter-screen for TRPC4 potentiator project, cell-based, second counter screen, HEK293 TRPC4/5HT1a, Fluo-4 (AID 434979;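 active means signal rise over 3 SD above mean of control wells given weak agonist, in both repeats and first screen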); conditions: Fluo-4 calcium flux, at 10 µM, serotonin added at its EC20 dose; active compounds read high
[16] = calcium flux activation in mu-opioid HEK293 cells, confirmation, counter-screen for TRPC4 activator project, cell-based, HEK293 mu-opioid receptor line (AID 449723;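 active means hit in primary screen, with calcium signal over 5 SD above buffer well mean in both duplicates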;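 further: counter screen cells carry the mu-opioid receptor alone and lack TRPC4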); conditions: Fluo-4 calcium fluorescence, at 10 µM; active compounds read high
[17] = calcium flux enhancement in mu-opioid HEK293 cells, confirmation, counter-screen for TRPC4 allosteric potentiator project, cell-based, HEK293 mu-opioid receptor line (AID 449724;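 active means calcium signal rise more than 3 SD above the low-dose agonist control mean, in both duplicate plates and the primary screen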); conditions: Fluo-4 calcium flux, at 10 µM, compound added before EC20 DAMGO stimulus; active compounds read high

c1ccc(-c2cnc(SCCN3CCOCC3)n2CC2CCCO2)cc1 (stereo not given)
inactive: outcome [1] | outcome [2] | outcome [3] | outcome [4] | outcome [5] | outcome [6] | outcome [7] | outcome [8] | outcome [9] | outcome [10] | outcome [11] | outcome [12] | outcome [13] | outcome [14] | outcome [15] | outcome [16] | outcome [17]

CCOC(=O)c1c(C)n(C)c2ccc(OCC(O)CNCCc3ccccc3)cc12 (stereo not given)
inactive: outcome [1] | outcome [2] | outcome [3] | outcome [4] | outcome [5] | outcome [6] | outcome [7] | outcome [8] | outcome [9] | outcome [10] | outcome [11] | outcome [12] | outcome [13] | outcome [14] | outcome [15] | outcome [16] | outcome [17]

CN(Cc1ccccc1)Cc1nc2c(c(=O)n(C)c(=O)n2C)n1CCCc1ccccc1
inactive: outcome [1] | outcome [2] | outcome [3] | outcome [4] | outcome [5] | outcome [6] | outcome [7] | outcome [8] | outcome [9] | outcome [10] | outcome [11] | outcome [12] | outcome [13] | outcome [14] | outcome [16] | outcome [17]
active: potentiation [15] 8.51%

Nc1nn2c(C(F)(F)F)cc(=O)[nH]c2c1N=Nc1cccc(F)c1
inactive: outcome [1] | outcome [2] | outcome [3] | outcome [4] | outcome [5] | outcome [6] | outcome [7] | outcome [8] | outcome [9] | outcome [10] | outcome [11] | outcome [12] | outcome [13] | outcome [14] | outcome [15] | outcome [16] | outcome [17]

O=C(COC(=O)c1nc(Cl)ccc1Cl)c1ccccc1Cl
inactive: outcome [1] | outcome [2] | outcome [3] | outcome [4] | outcome [5] | outcome [6] | outcome [7] | outcome [8] | outcome [9] | outcome [10] | outcome [11] | outcome [12] | outcome [13] | outcome [14] | outcome [15] | outcome [16] | outcome [17]

Cc1oc(-c2ccc(Cl)cc2)nc1CN1CCC(C(=O)N2CCc3ccccc3C2)CC1
inactive: outcome [1] | outcome [2] | outcome [3] | outcome [5] | outcome [6] | outcome [7] | outcome [8] | outcome [9] | outcome [10] | outcome [11] | outcome [12] | outcome [13] | outcome [14] | outcome [16] | outcome [17]
active: potentiation [4] 16% | potentiation [15] 10.2%

COc1ccc(NS(=O)(=O)c2csc(C(N)=O)c2)cc1OC
inactive: outcome [1] | outcome [2] | outcome [3] | outcome [4] | outcome [5] | outcome [6] | outcome [7] | outcome [8] | outcome [9] | outcome [10] | outcome [11] | outcome [12] | outcome [13] | outcome [14] | outcome [16] | outcome [17]
active: potentiation [15] 12.9%

C=CCOc1ccc(Br)cc1/C=N/O
inactive: outcome [1] | outcome [2] | outcome [3] | outcome [4] | outcome [5] | outcome [6] | outcome [7] | outcome [8] | outcome [9] | outcome [10] | outcome [11] | outcome [12] | outcome [13] | outcome [14] | outcome [15] | outcome [16] | outcome [17]

O=[N+]([O-])c1cc(Cc2ccccc2)cc(C=Nc2ccc(N3CCOCC3)cc2)c1O
inactive: outcome [1] | outcome [2] | outcome [3] | outcome [4] | outcome [5] | outcome [6] | outcome [7] | outcome [8] | outcome [9] | outcome [10] | outcome [11] | outcome [12] | outcome [13] | outcome [14] | outcome [15] | outcome [16] | outcome [17]

COc1ccc(Cl)c2sc(N(CCN(C)C)C(=O)CCS(=O)(=O)c3ccc(C)cc3)nc12
active: potentiation [3] 12%
inactive: outcome [1] | outcome [2] | outcome [4] | outcome [5] | outcome [6] | outcome [7] | outcome [8] | outcome [9] | outcome [10] | outcome [11] | outcome [12] | outcome [13] | outcome [14] | outcome [15] | outcome [16] | outcome [17]

O=C(C1CCN(S(=O)(=O)c2cccnc2)CC1)N1CCN(c2ccc(Cl)cc2)CC1
inactive: outcome [1] | outcome [2] | outcome [3] | outcome [4] | outcome [5] | outcome [6] | outcome [7] | outcome [8] | outcome [9] | outcome [10] | outcome [12] | outcome [15] | outcome [16] | outcome [17]
active: activation [11] 35.5% | activation [13] 29.8% | inhibition [14] 42.4%

CSCC[C@H](NC(=O)N1CCn2c1nc1ccccc12)C(=O)NCc1ccc(F)cc1
inactive: outcome [1] | outcome [2] | outcome [3] | outcome [5] | outcome [6] | outcome [7] | outcome [8] | outcome [9] | outcome [10] | outcome [11] | outcome [12] | outcome [13] | outcome [14] | outcome [15] | outcome [16] | outcome [17]
active: potentiation [4] 27%

Cc1cc(C(=O)CN2C(=O)C(=O)N(CC(C)C)C2=O)c(C)n1-c1ccccc1F
active: potentiation [15] 35.1%
inactive: outcome [1] | outcome [2] | outcome [3] | outcome [4] | outcome [5] | outcome [6] | outcome [7] | outcome [8] | outcome [9] | outcome [10] | outcome [11] | outcome [12] | outcome [13] | outcome [14] | outcome [16] | outcome [17]

CC(=O)Nc1cccc(C(=O)OC(C(=O)c2ccc(C)cc2)c2ccccc2)c1 (stereo not given)
active: potentiation [15] 22.7%
inactive: outcome [1] | outcome [2] | outcome [3] | outcome [4] | outcome [5] | outcome [6] | outcome [7] | outcome [8] | outcome [9] | outcome [10] | outcome [11] | outcome [12] | outcome [13] | outcome [14] | outcome [16] | outcome [17]

O=S(=O)(c1ccc(Cl)cc1Br)N1CCCCC1
inactive: outcome [1] | outcome [2] | outcome [3] | outcome [4] | outcome [5] | outcome [6] | outcome [7] | outcome [8] | outcome [9] | outcome [10] | outcome [11] | outcome [12] | outcome [13] | outcome [14] | outcome [15] | outcome [16] | outcome [17]
